NPC1 promoter act – qHTS Assay for NPC1 Promoter Activators; 2.4% of 320,000 active; Potency, µM (doses to about 9.22 µM), for the others: at the highest dose activation, most hits filed as activators; Huh7 NPC1 promoter luciferase reporter, 24 h; AID 485313, 2010; also: % of control where 0% means no effect; nearly all actives have a fitted effect of over 60% in size
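In 1536-well qHTS, Huh7 cells harboring an NPC1 promoter–luciferase construct received compound for 24 h; activation was quantified by luminescence following luciferase reagent addition.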
FLuc modulator – qHTS profiling assay for firefly luciferase inhibitor/activator using purifed enzyme and Km concentrations of substrates (counterscreen for miR-21 project) | Luciferin 4-monooxygenase (Photinus pyralis), P08659 | Potency, µM (highest dose often 57.5 µM), for inactives: at the top dose activity change, negative = inhibition, most hits filed as inhibitors | purified FLuc, Km substrates, luminescence inhibition | AID 588342, 2011 | 6.9% of 360,000 active;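 also: plate controls were vehicle for no effect and reference inhibitor for full effect; nearly all actives have a fitted effect of over 55% in size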
Target sequence (P08659 whole entry, looked up): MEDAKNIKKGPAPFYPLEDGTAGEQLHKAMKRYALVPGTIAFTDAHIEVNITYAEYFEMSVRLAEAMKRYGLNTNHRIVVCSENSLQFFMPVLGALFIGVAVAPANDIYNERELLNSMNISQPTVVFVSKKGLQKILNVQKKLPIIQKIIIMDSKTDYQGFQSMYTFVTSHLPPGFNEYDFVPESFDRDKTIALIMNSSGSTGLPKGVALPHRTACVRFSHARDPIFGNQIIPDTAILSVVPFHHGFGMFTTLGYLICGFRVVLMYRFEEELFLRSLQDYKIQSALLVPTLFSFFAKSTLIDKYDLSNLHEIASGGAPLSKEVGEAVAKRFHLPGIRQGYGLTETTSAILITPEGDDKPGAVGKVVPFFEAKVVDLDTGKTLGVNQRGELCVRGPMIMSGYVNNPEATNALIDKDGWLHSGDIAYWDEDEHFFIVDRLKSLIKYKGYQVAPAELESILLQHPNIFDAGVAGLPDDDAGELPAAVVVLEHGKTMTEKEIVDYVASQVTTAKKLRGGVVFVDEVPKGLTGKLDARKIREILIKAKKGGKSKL
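Purified P. pyralis luciferase, 10 nM final, with Km-level 10 uM D-luciferin and 10 uM ATP in 50 mM Tris acetate pH 7.5, 10 mM Mg acetate, 0.01% Tween-20, 0.05% BSA; 6-point qHTS titration about 60 µM downward; luminescence read.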
SMN2 splice enh – qHTS Assay for Enhancers of SMN2 Splice Variant Expression. HEK293 SMN2-luciferase splicing reporter, luminescence, 30-36 h. 2.8% of 210,000 active. Potency, µM (highest dose often 46.1 µM), inactives show top-dose activity change, positive = activation, usual class: activators; also: % of control where 0% means no effect; nearly all actives have a fitted effect of over 55% in size
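qHTS luciferase splicing reporter: luminescence rises when SMN2 exon 7 is included in transfected HEK293 cells. Compound exposure lasted 30-36 h at 37C, with 4.5 mM final sodium butyrate as control, followed by a ONE-Glo read.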
Rab9 prom act – qHTS Assay for Rab9 Promoter Activators. Huh7 Rab9 promoter-luciferase reporter, luminescence, 24 h. Potency, µM (doses to about 9.22 µM), without a hit: top-dose activation, negative = inhibition, most hits filed as activators. 2.8% of 320,000 active. AID 485297, 2010; also: % of control where 0% means no effect; nearly all actives have a fitted effect of over 60% in size
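Huh7 cells stably carrying a Rab9 promoter-luciferase reporter, 1500 cells per well in OP-MEM I with 10% FBS, treated with compound 24 hours at 37C. Luciferase activity read by luminescence after 10 minutes with Amplite reagent.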
Luc counter – Counterscreen for Luciferase (Kinase-Glo TM) Inhibition. Luciferin 4-monooxygenase (Photuris pensylvanica), Q27757. Potency, µM (doses to about 38.3 µM), for inactives: at the highest dose activity change, negative = inhibition, actives largely listed as inhibitors. AID 1379, 2008. Kinase-Glo luciferase, ATP luminescence, 8 min. 0.28% of 200,000 active; also: % is scaled to controls: 0 for no effect and ±100 for the full control effect; nearly all actives have a fitted effect of over 60% in size
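Compounds were added to a substrate mix at pH 7.2 (50 mM imidazole, 10 uM ATP, within the enzyme's linear range), followed by Kinase-Glo detection reagent; luminescence was measured after 8 minutes at ambient temperature.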
An asterisk follows results filed as active; ? = inconclusive; · = no result given; [ ] = another dose, or the depositor's remark. The list is not random: actives were taken first. Their share in the collection is about 7.3%. Calls follow the shape of the dose curve; as a rule, active = well fitted curve in the direction sought with a large enough effect; inconclusive = small, poorly fitted or top-dose-only effect, or another doubt; inactive = no such curve, though single readings can be large; an effect the other way counts as inactive or inconclusive. Potency is read from the fitted curve at half-maximal effect.

SMILES	NPC1 promoter act	FLuc modulator	SMN2 splice enh	Rab9 prom act	Luc counter
Cc1cc(C)c(/C=C/c2onc(C)c2S(=O)(=O)N2CCC(C(=O)NCCc3ccccc3)CC2)c(C)c1	·	-1.6%	·	·	·
Cc1cccc(C)c1NC(=O)CN(C)C(=O)c1cccc(S(=O)(=O)N2CCN(c3ccc(F)cc3)CC2)c1	-13.6%	2.2%	·	-21.3%	·
CCc1ccc2oc(C(=O)Nc3nonc3C)c(C)c2c1	0.316µM*	2.13µM*	·	0.631µM*	·
CCCCn1c(/N=C/c2c[nH]c3ccccc23)nc2ccccc21	1.6%	9.53µM*	-25.3%	-1.2%	-4.0%
CCN(C(=O)Cn1c(C(=O)OC)cc2oc3ccccc3c21)c1cccc(C)c1	·	-12.2%	-24.2%	·	·
COc1cccc(OCc2cc(C(=O)N(C)CCOc3ccc(C)cc3)no2)c1	3.55µM*	13.5µM*	·	2.82µM*	·
O=C(Cc1ccc([N+](=O)[O-])cc1)NCc1ccccc1Cl	0.6%	-12.1%	5.6%	-1.1%	-2.3%
Cc1[nH]c2ccccc2c1C(=O)CSC(=S)N1CCOCC1	20.5%	21.3µM*	·	?	·
CCOc1ccc(-c2ccc(SC)nn2)cc1	0.631µM*	0.477µM*	0.794µM*	0.316µM*	3.16µM*
Cc1ccc2c(c1)C(c1ccc(F)cc1)N(C(=O)C(C)C)CC(=O)N2 (centres undefined)	·	3.0%	4.6%	·	·
O=C(CN1CCN(CC(=O)Nc2ccccc2Cl)CC1)Nc1ccc2c(c1)OCCO2	-4.8%	-1.5%	-7.0%	-0.9%	1.0%
O=C(Nc1ccc(S(=O)(=O)N2CCCC2)cc1)c1ccc(OCC2CCCO2)cc1 (centres undefined)	-21.3%	1.6%	-76.1%	-20.8%	-2.6%
O=C(NC1=NCCS1)c1cc(-c2cccc(Br)c2)nc2ccccc12	1.9%	10.7µM*	-37.6%	-1.1%	-1.8%
O=C(N=Nc1c(O)n(Cc2ccccc2)c2ccccc12)c1ccncc1	11.5%	23.9µM*	·	8.2%	·
COc1cccc(OCCCOc2ccc([N+](=O)[O-])cc2Cl)c1	-1.5%	?	-19.4%	-1.0%	-3.3%
Cc1nc(NC(=S)Nc2ccccc2)sc1C	?	2.69µM*	15.8µM*	?	4.8%
Clc1ccc(NCc2nc3ccccc3n2CCOc2ccccc2)cc1	·	?	-30.2%	·	·
CC(C)c1ccc(NC(=O)C2CCCN(S(=O)(=O)c3ccc4[nH]c(=O)ccc4c3)C2)cc1 (centres undefined)	·	6.0%	·	·	·
CC(C)c1ccc(OCC(=O)NC2=NCCS2)cc1	?	7.57µM*	·	16.1%	-10.0%
COc1ccc(NC(=O)c2cn(-c3ccccc3)nc2-c2ccncc2)cc1	-4.6%	?	-2.8%	-2.2%	-2.2%
Brc1ccccc1-c1nnc(SCc2nc3ccccc3s2)o1	21.9%	7.57µM*	14.1µM*	?	-3.3%
CC(=O)Cn1ncc(N(C)Cc2ccccc2)c(Cl)c1=O	?	16.9µM*	·	?	·
Cc1cc(C)c2nc(NC(=O)c3ccc([N+](=O)[O-])o3)sc2c1	-0.5%	?	·	21.0%	·
COc1ccc(NC(=O)CN(C)C(=O)c2cn(-c3ccccc3)nc2-c2ccc(F)cc2)cc1	-1.1%	21.3µM*	·	1.4%	·
Cc1occc1C(=O)O/N=C(\N)c1ccccc1	0.447µM*	1.9µM*	·	0.447µM*	·
SMILES	NPC1 promoter act	FLuc modulator	SMN2 splice enh	Rab9 prom act	Luc counter
CC1=CC2=NC(=O)/C(=C\c3cc(C)n(-c4ccccc4F)c3C)C(=N)N2O1	-0.6%	6.01µM*	-6.2%[1.84 µM]	-4.0%	-2.6%
Cc1ccc(Cl)c2c1=NC(=O)C=2c1[nH]c(=S)[nH]c1O	1.5%	19µM*	28.9%	-1.2%	-25.2%
CNc1ccc(/C=C(\C#N)C(=O)Nc2ccccn2)cc1[N+](=O)[O-]	1.8%	0.1%	·	-0.3%	·
COc1cc(CCC(=O)NCc2ccc3c(c2)CCN3C(=O)c2ccccc2)cc(OC)c1OC	·	-5.9%	·	·	·
O=C(Nn1cnnc1)c1csc2ccccc12	1.4%	1.4%	?	-0.1%	2.9%
COc1ccc(-c2cc(C(F)(F)F)nc(SCCC(=O)Nc3ccc(O)cc3)n2)cc1	·	0.4%	-4.3%	·	·
CCOc1ccc(-c2nc(CCl)cs2)cc1	?	3.01µM*	?	2.24µM*	-5.4%
CC(C)Oc1ccc(C(=O)NCC(=O)OCC(=O)N(C)Cc2cccs2)cc1	-9.0%	15.1µM*	10.5%	0.5%	-1.8%
O=C(CN1C(=O)c2ccccc2S1(=O)=O)c1ccc2c(c1)OCCO2	-36.5%	5.36µM*	·	-47.0%	·
Fc1ccc(-c2cn3cc(C(F)(F)F)cc(Cl)c3n2)cc1	?	1.69µM*	12.6µM*	4.47µM*	-5.9%
COc1ccc(NS(=O)(=O)c2cc3[nH]c(=O)c(=O)[nH]c3cc2C)cc1Cl	·	-11.1%	·	·	·
O=C(CN1CCOCC1)Nc1ccc(-c2nc3ccccc3[nH]2)cc1	?	13.5µM*	24.8%	?	-9.3%
CC(C)c1cc(N2CCOCC2)n2ncc(-c3ccccc3)c2n1	2.4%	-3.8%	·	1.8%	·
O=C(O)c1ccc(N/N=C/c2cccc(C(F)(F)F)c2)cc1	0.562µM*	3.38µM*	·	0.631µM*	·
O=C(NC1CC1)c1ccc(Cn2c(SCc3cccc(F)c3)nc3cccnc32)cc1	·	-15.8%	·	·	·
COc1cccc(C(=O)N/N=C/c2ccc(OC3CSC3)cc2)c1	-3.8%	15.1µM*	-39.3%	9.5%	-8.0%
CCOc1ccc(NC(=O)CCn2c(=O)c3cccn3c3cccnc32)cc1	·	0.1%	·	·	·
CC(C)CN(CCCNC(=O)c1cn(C)c2ccc(S(=O)(=O)N(C)C3CCCCC3)cc2c1=O)CC(C)C	·	-2.4%	-7.7%	·	·
CCOC(=O)COc1ccc(CC)cc1C(=O)c1ccn2nc(-c3ccccc3)cc2n1	·	3.9%	12.6%	·	·
CCN(CCCNC(=O)c1cc2cc3ccc(OC)cc3nc2s1)c1ccccc1	-3.3%	-1.9%	12.2%	-4.8%	·
Cc1ccccc1-n1c(C)cc(/C=C(\C#N)C(=O)NCC2CCCO2)c1C (centres undefined)	-0.2%	0.953µM*	-6.5%	?	-1.9%
C[N+]1(C)C[C@@H](O)C[C@@H]1C(=O)[O-]	·	·	-4.1%[20.6 µM]	·	-1.9%[17.1 µM]
O=C(CC(c1ccco1)S(=O)(=O)c1ccccc1)c1ccccc1 (centres undefined)	0.5%	21.3µM*	·	2.6%	·
Cc1ccc2c(c1)c1c(c(=O)n(-c3ccccc3C)c(=O)n1CC(=O)NCCC1=CCCCC1)n2C	·	-10.6%	·	·	·
COc1ccc(-c2csc(N3C(=O)CNC3=S)n2)cc1	0.562µM*	0.849µM*	1.26µM*	0.501µM*	2.4%
CSc1nnc(NC(=O)c2ccc(C)c(S(=O)(=O)N3CCOCC3)c2)s1	25.9%	?	11.2µM*	6.0%	-4.8%
COc1cccc([C@@H]2Oc3ccc(OC)cc3C(=O)[C@H]2OC(=O)NCc2ccc3c(c2)OCO3)c1	-2.4%	6.01µM*	13.2%	?	2.1%
Cc1cccc(/C=C2/C(=O)/C(=C/c3ccccc3C)C3CCC2N3C)c1 (centres undefined)	0.1%	0.0%	-34.1%	4.3%	-0.2%
Cc1ccc(-n2nnnc2SCC(=O)NCCc2ccccc2)cc1C	·	-11.9%	3.8%	·	·
